Pol III holo inh – qHTS Assay for Inhibitors of DNA Polymerase III Holoenzyme System. reconstituted DNA polymerase III holoenzyme replication, biochemical. Potency, µM (top dose mostly 57.1 µM), for inactives: top-dose activity change, negative = inhibition. 71,000 tested, 0.25% active; note: potency is the fitted concentration of half-maximal effect; % is set by controls: 0 for no effect and ±100 for the full control effect
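Reconstituted *E. coli* holoenzyme (0.35 nM Pol III, 1 nM beta, 154 nM SSB, 2 nM primase) was preincubated with compound for 15 min at RT. Synthesis on 1.4 nM ssM13Gori ran 35 min, then was stopped with PicoGreen/EDTA and read as dsDNA fluorescence.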
GBA activity – Glucocerebrosidase. Potency, µM. 48,000 tested, 1.1% active. Lysosomal acid glucosylceramidase (Homo sapiens), P04062. purified enzyme, resorufin glucoside fluorescence (screen aimed at inhibitors), 20 min; in the data active = potency below about 15 µM; inconclusive = mostly about 16 µM to 33 µM;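 note: potency is the fitted concentration of half-maximal effect; the screen sought inhibitors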
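Wild-type enzyme at 0.2 nM final in 50mM citric acid/KH2PO4, 10mM sodium taurocholate, 0.01% tween-20, pH 5.9, with resorufin beta-D-glucopyranoside at 30 uM final. Compounds titrated, 20 min at RT, red fluorescence read; AC50 from titration.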
BRCT inh red – qHTS Assay for Inhibitors of BRCT-Phosphoprotein Interaction (Red Fluorophore). 75,000 tested, 0.03% active. BRCT-phosphopeptide binding, red fluorescence polarization. Potency, µM (titrated, usually from 76.9 µM), without a hit: at the highest dose activity change, negative = inhibition, actives largely listed as inhibitors; note: % is set by controls: 0 for no effect and ±100 for the full control effect
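Rhodamine-labelled pBACH1 10-mer (100 nM) bound to BRCT domain (100 nM) at pH 7.3; compounds incubated 12 min room temperature, polarization read. Free peptide defines full inhibition; unlabelled decapeptide titrated as control.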
BRCT PPI green – qHTS Assay for Inhibitors of BRCT-Phosphoprotein Interaction (Green Fluorophore); BRCA1 BRCT-phosphopeptide binding, green fluorescence polarization; Potency, µM (doses to about 76.9 µM), for the others: top-dose activity change, negative = inhibition, hits mostly inhibitors; 75,000 tested, 0.05% active; AID 875, 2007;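 note: potency is the fitted concentration of half-maximal effect; plate controls were peptide without protein for full effect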
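Compounds were incubated for 12 min at room temperature with a complex of 100 nM fluorescein-tagged pBACH1 decapeptide and 250 nM His-tagged BRCT protein. Buffer was phosphate pH 7.3 with EDTA, DTT and Tween 20. Disruption of binding lowers the polarization signal.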
TsaE inh – qHTS Assay for Inhibitors of YjeE; tRNA threonylcarbamoyladenosine biosynthesis protein TsaE (Escherichia coli (strain …; purified YjeE enzyme, qHTS inhibition assay; Potency, µM; 71,000 tested, 0.05% active; AID 605, 2007
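Fluorescence polarization of a BODIPY Texas Red–ADP probe (2 uM) bound to purified YjeE (10 uM) was read after 15 min room-temperature incubation with compounds. Loss of polarization marks inhibitors; ADP serves as titrated control.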
Hsp90 Hop PPI – qHTS Assay for Disrupters of an Hsp90 Co-Chaperone Interaction | Hsp90 C-terminal peptide / TPR2A (Hop) interaction, human | AlphaScreen TPR2A-His6 binding biotin-Hsp90 C-terminal peptide | Potency, µM (titrated, usually from 57 µM), for the others: at the top dose activity change, negative = inhibition | 71,000 tested, 0.44% active; active = well fitted curve in either direction with a large enough effect; inconclusive = small, poorly fitted or top-dose-only effect, or another doubt; note: potency is the fitted concentration of half-maximal effect; % is set by controls: 0 for no effect and ±100 for the full control effect
Hsp90-TPR2A inh – Confirmation Concentration-Response Assay and Counterscreen for Disrupters of an Hsp90 Co-Chaperone Interaction. shares compounds with Hsp90 Hop PPI. AlphaScreen TPR2A-His6 / biotin-Hsp90 peptide binding. AID 632, 2007. activity, negative = inhibition, % at 40 µM or 46 µM, hits read low. 45 tested, 100% active;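 active = compound lowering the Hsp90 and TPR2A binding signal, whether or not the linker counterscreen also flagged it as an artifact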
Numbers without * were called inactive; i = inactive; u = inconclusive; x = no result given; [ ] = another dose, or the depositor's remark. Hits are enriched below; roughly 1.2% of the tested compounds scored in any of these assays. Unless noted, calls come from the whole dose curve; as a rule, active = well fitted curve in the direction sought with a large enough effect; inconclusive = small, poorly fitted or top-dose-only effect, or another doubt; inactive = no such curve, though single readings can be large; an effect the other way counts as inactive or inconclusive.

SMILES	Pol III holo inh	GBA activity	BRCT inh red	BRCT PPI green	TsaE inh	Hsp90 Hop PPI	Hsp90-TPR2A inh
Oc1ccccc1-c1nc(N2CCN(Cc3ccccc3)CC2)c2ccccc2n1	9%	>77	0%	-1%	i	0%	x
NCC(=O)O	-1%	x	0%	-3%	i	-7%	x
OCc1ccnc2c(O)cccc12	-7%	>77	1%	-1%	i	3.2µM*	-100*[alpha-screen platform artifact]
CCOC(=O)CCCCC(=O)c1[nH]c(=O)[nH]c1CSc1nc2ccccc2[nH]1	-5%	>77	-3%	0%	i	2.5µM*	-100*[alpha-screen platform artifact]
CCOc1ccc(C(=O)CCNC(Cc2cnc[nH]2)C(=O)O)cc1 (stereo unspecified)	-2%[11.4 µM]	x	1%	0%	i	u	-93*[alpha-screen platform artifact]
CC(C)c1ccc2c(c1)CC[C@@H]1[C@@](C)(CN)CCC[C@@]21C	1%	x	x	x	i	2%	x
CC(C)CN1CCC2(CC1)CCN(C(=O)c1cc(C(F)(F)F)cc(C(F)(F)F)c1)CC2	-5%	x	0%	-1%	i	5%	x
O=C(Nc1ccc(OC(F)(F)F)cc1)c1cnc2n(c1=O)CCS2	-4%	x	0%	-4%	i	-3%	x
COc1ccc2nc3c(nc2c1)C(=O)c1ccccc1-3	x	x	2%	0%	x	x	x
Cc1cc(C)n(-c2nnc(C)c(=O)[nH]2)n1	-1%[11.4 µM]	x	-3%	1%	i	1.6µM*	-100*[alpha-screen platform artifact]
CN[C@]1(C)[C@H]2CC[C@@H](C2)C1(C)C	0%[25.6 µM]	x	-1%[34.4 µM]	1%[34.4 µM]	i	-3%[26 µM]	x
Nc1nc(N)nc(-c2ccccn2)n1	-2%	>77	-1%	-3%	i	7.9µM*	-99*[alpha-screen platform artifact]
O=S1(=O)CCN(Cc2ccccn2)CC1	-3%[11.4 µM]	x	-2%[15.4 µM]	-1%[15.4 µM]	i	-5%[11 µM]	x
CCOC(=O)CCCCC(=O)c1[nH]c(=O)[nH]c1CSc1nc(C)cc(=O)[nH]1	-1%	>77	-1%	0%	i	1µM*	-100*[alpha-screen platform artifact]
CCN(CCO)Cc1cc(=O)oc2c(C)c(C)ccc12	-4%	>77	-1%	1%	i	-3%	x
O=C(NCCCn1ccnc1)Nc1ccc(Cl)c(Cl)c1	-6%	u	-1%	0%	i	7.9µM*	-98*[alpha-screen platform artifact]
Cn1cccc1C(=O)OCc1csc(-c2ccccc2)n1	-1%	>77	1%	0%	i	17%	x
O=C(CN1CC(=O)Oc2ccccc21)OCC(=O)c1ccccc1	-6%	>77	-1%	-4%	i	3.2µM*	-100*[alpha-screen platform artifact]
COCCn1c(=O)c(-c2cccs2)nc2cnc(N3CCNCC3)nc21	-1%	x	2%	-5%	i	0%	x
CCN1C(=O)[C@H]2[C@H]3[C@H](O)[C@H](O)C/C(=N/OC)[C@@H]3CC[C@@H]2C1=O	x	x	1%[15.4 µM]	-1%[15.4 µM]	x	x	x
O=C(CSc1cccc2cccnc12)N1CCCC1	-4%	>77	1%	0%	i	10µM*	-99*[alpha-screen platform artifact]
CCOC(=O)CCCCC(=O)c1[nH]c(=O)[nH]c1CN1CCOCC1	4%	>77	-1%	-2%	i	2.5µM*	-99*[alpha-screen platform artifact]
O=C(Nc1cccc(C(=O)N2CCOCC2)c1)c1ncn[nH]1	-1%	>77	-1%	-1%	i	25µM*	-83*[alpha-screen platform artifact]

Source: PubChem (National Center for Advancing Translational Sciences (NCATS))
